This is an account of results in PubChem BioAssay (EPA / NIEHS).

Molecules are shown by their SMILES. “And” between values parts separate entries of the source, which are not always exact repeats. Equal entries are not always repeated. Inconclusive results are not listed. The source made the active and inactive calls. Rule for the calls, unless noted: active = hit-call score of the fitted dose curve at least 0.9, where 1 is the maximum; inconclusive = response in the unintended direction; inactive = score below 0.9.

One assay relates to SERPINA7 (gene 6906). Briefly: CCTE_GLTED_hTBG: CCTE's human Thyroxine-binding Globulin (TBG) Inhibition Assay, Great Lakes Toxicology and Ecology Division (GLTED) Lab (AID 2284343).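 Note: active chemicals lower fluorescence versus DMSO baseline by displacing probe.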 Put shortly: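 Human TBG incubated 2 h with test chemical; displacement of ANSA probe read by fluorescence, 380 nm excitation/475 nm emission. Loss of signal relative to DMSO.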
A short description of assay [1]: CCTE_Mundy_HCI_iCellGluta_NOG_NeuronCount: CCTE's Neurite Outgrowth Assay in iCellGluta cells for Neuron Count, Mundy Lab (AID 2284340).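 Note: cells fixed about 48 h after compound addition.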 Put shortly: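 Neuron count read by automated high-content imaging of Hoechst 33342 and betaIII-tubulin/Alexa Fluor-488 labelling in human iPSC glutamatergic neurons. Activity fitted relative to DMSO.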
A short description of assay [2]: Tanguay_ZF_120hpf_MO24: Oregon State University Tanguay Lab 24 Hour Post-fertilization zebrafish Assay for Mortality (AID 2284389; active = hit-call score of the fitted dose curve at least 0.9, where 1 is the maximum; inactive = score below 0.9). The protocol: Tanguay_ZF_120hpf is a whole embryo, multiplexed endpoint assay using zebrafish larvae exposed for 120 hours post fertilization on a 96-well plate.Tanguay_ZF_120hpf_MO24 is one of one assay component(s) measured or calculated from the Tanguay_ZF_120hpf assay. It is designed to make measurements of zebrafish development as detected with brightfield microscopy of developing zebrafish embryos.Data from the assay component Tanguay_ZF_120hpf_MO24 was analyzed into 1 assay endpoints. This assay endpoint, Tanguay_ZF_120hpf_MO24, was analyzed in the positive analysis fitting direction relative to DMSO as the negative control and baseline of activity. […]
Zebrafish husbandry: Tropical 5D wild-type adult zebrafish were housed in at an approximate density of 1000 per 100 gallon tank at the Sinnhuber Aquatic Research Laboratory, Oregon State University, Corvallis, OR. […] At 24 hpf, embryos were assessed for photomotor response using a custom photomotor response analysis tool (PRAT) and for developmental toxicity endpoints (MO24: mortality at 24 hpf, DP: developmental progression, SM: spontaneous movement, and NC: notochord distortion). At 120 hpf, locomotor activity was measured using Viewpoint Zebralab and assessed for 13 endpoints. […] If mortality occurred for an embryo (at either 24 or 120 hpf), the non-mortality endpoints were not measured.

Assay [3] can be described thus: Tanguay_ZF_120hpf_DP24: Oregon State University Tanguay Lab 24 Hour Post-fertilization zebrafish Assay for Delayed Development (AID 2284390; active = hit-call score of the fitted dose curve at least 0.9, where 1 is the maximum; inactive = score below 0.9). In a few lines: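 Dechorionated 5D wild-type zebrafish embryos exposed statically from 6 hpf, one per well, 0.64% DMSO final, 28 C, sealed and dark. Developmental progression scored at 24 hpf by brightfield as binary present/absent; dead embryos excluded.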

Assay [4] can be described thus: Tanguay_ZF_120hpf_CRAN: Oregon State University Tanguay Lab 120 Hour Post-fertilization zebrafish Assay for Craniofacial Malformation (AID 2284397; active = hit-call score of the fitted dose curve at least 0.9, where 1 is the maximum; inactive = score below 0.9). In a few lines:
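Dechorionated Tropical 5D wild-type zebrafish embryos, one per well, were statically exposed from 6 to 120 hpf at 28C in 0.64% DMSO, with 5uM trimethyltin chloride as positive control. Craniofacial malformation was scored present/absent by brightfield microscopy, relative to DMSO.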

Assay [5] in a line: CCTE_Mundy_HCI_iCellGluta_NOG_NeuriteCount: CCTE's Neurite Outgrowth Assay in iCellGluta cells for Neurite Count, Mundy Lab (AID 2284342).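 Note: chemical exposure about 48 hours starting 2 hours after plating.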
Assay [6] is described as follows: VALA_TUBIPS_Agonist_CellCount: Viability Assessment in the VALA Sciences human iPS-derived Endothelial Tubule Formation (TUBIPS) Agonism Assay (AID 2284338).
Assay [7] is described as follows: CCTE_Deisenroth_H295R-HTRF_384WELL_ESTRADIOL: CCTE's H295R-HTRF Assay Evaluation of Estradiol Concentration, Deisenroth Lab (AID 2284361; active = hit-call score of the fitted dose curve at least 0.9, where 1 is the maximum; inactive = score below 0.9). The note with it: actives raise or lower the signal. Put shortly: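 H295R cells exposed 48 h to chemicals at 0.001 - 100 uM final (nine points, triplicate); estradiol in conditioned medium measured by HTRF immunoassay, fitted bidirectionally versus DMSO. Viability by CellTiter-Glo on same plates.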
(In general: In TR-FRET formats the signal depends on donor and acceptor labels being close together.)

The nature of assay [8]: CCTE_Deisenroth_H295R-HTRF_384WELL_TESTOSTERONE: CCTE's H295R-HTRF Assay Evaluation of Testosterone Concentration, Deisenroth Lab (AID 2284373; active = hit-call score of the fitted dose curve at least 0.9, where 1 is the maximum; inactive = score below 0.9). The note with it: actives raise or lower the signal. Put shortly:
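H295R cells were acclimated 24 h, then exposed 48 h to nine concentrations (0.001–100 uM final) in technical triplicate, n=5. Testosterone in conditioned medium was measured by HTRF (em 620/665 nm). Fitting was bidirectional versus DMSO; CellTiter-Glo viability ran on the same plates.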

Assay [9] can be described thus: CCTE_Deisenroth_H295R-HTRF_384WELL_CTOX: Cytotoxicity Assessment in CCTE's H295R-HTRF Assay, Deisenroth Lab (AID 2284380). Put shortly: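 H295R adrenocortical carcinoma cells plated 24 h, then exposed 48 h to nine-point series 0.001–100 uM final, triplicate, n=5. ATP measured by CellTiter-Glo 2.0 luminescence on same plates after medium collection; loss versus DMSO.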

The term AC50 denotes the concentration at which the activity in the assay is half-maximal. Take `CC(C)(C)CC(C)(C)c1ccc(O)cc1`: in the assay with SERPINA7 (gene 6906), the AC50 was 5.79 µM (active).

On to `COP(=S)(OC)Oc1ccc(Sc2ccc(OP(=S)(OC)OC)cc2)cc1`, for which the AC50 in the assay on SERPINA7 (gene 6906) is 2.89 µM (active).

As for `CC(C)(c1ccccc1)c1ccc(O)c(C(C)(C)c2ccccc2)c1`, the AC50 in the assay on SERPINA7 (gene 6906) is 7.35 µM (active).

On to `O=C(O)C(F)(F)C(F)(F)C(F)(F)C(F)(F)C(F)(F)C(F)(F)F`, for which the compound was called inactive in [1], in [2], in assay [3] and in [4].

For `CCOP(=S)(OCC)Oc1nc(Cl)c(Cl)cc1Cl`, in the assay with SERPINA7 (gene 6906), the AC50 was 18.6 µM (active).

As to `C=C(C)C(=O)[O][Sn]([CH2]CCC)([CH2]CCC)[CH2]CCC`, the AC50 is 0.202 µM (active) in [1] and 0.188 µM (active) in [5].

With `CCCCCCCCc1ccc(O)cc1`, the AC50 in the assay on SERPINA7 (gene 6906) is 36 µM (active).

On to `CCC(C)(C)c1ccc(O)c(C(C)(C)CC)c1`, for which the AC50 with SERPINA7 (gene 6906) is 13.3 µM (active).

Consider `ClCC(Cl)CCl`, for which the call in [6] was inactive.

Consider `O=[N+]([O-])c1ccc(O)c([N+](=O)[O-])c1`, for which the AC50 in the assay on SERPINA7 (gene 6906) is 21.9 µM (active).

On to `O=C(O)C(F)(F)C(F)(F)C(F)(F)C(F)(F)C(F)(F)C(F)(F)C(F)(F)C(F)(F)C(F)(F)C(F)(F)F`, for which the AC50 in the assay with SERPINA7 (gene 6906) is 2.7 µM (active) and 47.2 µM (active). Moreover, the result in assay [2], in assay [3] and in assay [4] was inactive.

As for `COP(=O)(OC)O/C(=C\Cl)c1cc(Cl)c(Cl)cc1Cl`, the AC50 in [1] was 51.5 µM (active); in assay [5], 51.5 µM (active); with SERPINA7 (gene 6906) it was 10.1 µM (active).

Take `COc1cc(-c2ccc(N)c(OC)c2)ccc1N`: the AC50 in the assay on SERPINA7 (gene 6906) was 19.3 µM (active) and 32.2 µM (active).

For `Fc1ccc(C2(Cn3cncn3)OC2c2ccccc2Cl)cc1` (centres undefined), the AC50 in assay [7] was 1.14 µM (active); in [8], 1.23 µM (active). Besides, in assay [9], the compound was classed as inactive.

Regarding `O=C1C2(Cl)C3(Cl)C4(Cl)C(Cl)(Cl)C5(Cl)C3(Cl)C1(Cl)C5(Cl)C24Cl` (centres undefined), the AC50 in [1] is 17.9 µM (active); in assay [5], 21.6 µM (active). For the same compound, the result in the assay on SERPINA7 (gene 6906) was inactive.

With `CC(C)(C)c1cc(O)ccc1O`, in assay [6], the AC50 was 50 µM (active).

As to `CC(C)c1cccc(C(C)C)c1O`, the AC50 with SERPINA7 (gene 6906) is 44.1 µM (active).

For `ClC1(Cl)C2(Cl)C3(Cl)C4(Cl)C(Cl)(Cl)C5(Cl)C3(Cl)C1(Cl)C5(Cl)C24Cl` (centres undefined), the outcome in the assay with SERPINA7 (gene 6906) was inactive.

In the case of `O=C(Cc1ccccc1)c1ccccc1`, the AC50 in the assay with SERPINA7 (gene 6906) was 10 µM (active).

For `C[C@H]1CCCC(=O)CCC/C=C/c2cc(O)cc(O)c2C(=O)O1`, the AC50 in the assay with SERPINA7 (gene 6906) was 50 µM (active).

For the compound `CCC1(c2ccc(N)cc2)CCC(=O)NC1=O` (centres undefined), the compound was classed as inactive in assay [7], in assay [8] and in assay [9].

Regarding `O=C1C(Cl)=C(Cl)C(=O)c2ccccc21`, in the assay on SERPINA7 (gene 6906), the AC50 was 43.7 µM (active).

`Oc1ccc(-c2ccccc2)cc1`: the AC50 in the assay with SERPINA7 (gene 6906) was 31.2 µM (active).

Take `CC1(C)CCC(Cc2ccc(Cl)cc2)C1(O)Cn1cncn1` (centres undefined): the AC50 in the assay with SERPINA7 (gene 6906) is 30.1 µM (active).
